The source of these data is PubChem BioAssay.

A short description of experiment [1]: inhibitors of TNFa-induced NFkB p65 translocation, primary screen, imaging, HUVEC, MLSMR starter and 10KST1 sets (AID 438;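 active = inhibition above 20% together with a positive visual image hit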;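 note: compound added about 3h40 before a 20 min TNFalpha stimulation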;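 for inhibition: signal is the nuclear over cytoplasmic p65 intensity ratio per well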). To be noted: HUVEC TNFa-induced p65 nuclear translocation; cell count: measured here: nuclei count (cytotoxicity indicator), at 2.08 µM; inhibition: at 2 µM, stronger effect = higher value, 0% TNFa-plus-vehicle, 100% no-TNFa wells.
The nature of experiment [2]: reduction of polyQ htt aggregates in cells – imaging, exon1htt(103Q)mCFP cells, high-content imaging, primary screen (AID 483;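 active = visual image review flags a hit and inhibition of aggregation exceeds 20%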;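 note: compound exposure lasted 3 days before fixation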;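 for nuclei count: percent of the per-plate median nuclei count of sample wells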). To be noted: exon1htt(103Q)mCFP cell line, aggregate imaging, at 2 µM; inhibition of aggregation: stronger effect = higher value; nuclei count: measured here: cell count, toxicity.
Experiment [3] is described as follows: endothelial E-selectin expression blockers – imaging, HUVEC, immunofluorescence, MLSMR starter and 10KST1 sets, primary screen (AID 487;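 active = visually confirmed hit in the image check and inhibition above 20%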;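 for inhibition: signal is fraction of cell area covered by stained E-selectin grains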;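 for nuclei count: 100% = median nuclei count of all wells on the same plate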). To be noted: HUVEC TNFalpha-induced E-selectin immunofluorescence imaging, at 2 µM; inhibition: stronger effect = higher value; nuclei count: measured here: cell number, toxicity.
Experiment [4] addresses Voltage-gated potassium channel subunit beta-2 (Rattus norvegicus) (UniProt P62483). In words: inhibitors of rat Kvbeta2 reductase activity – biochemical, NADPH fluorescence, primary screen (AID 622;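 active = fluorescence slope higher than the sample average by over 3 SD, cut at about -0.22 in these data, passing the limit was not always enough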;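 note: slope of raw intensity against log time taken from 70 to 1610 s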). To be noted: recombinant KvBeta, 4-cyanobenzaldehyde reduction, at 10 µM, stronger effect = higher value.
Experiment [5] shares this target. In words: enhancers of rat Kvbeta2 NADPH turnover – biochemical, NADPH fluorescence, primary screen (AID 623).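 Note: fluorescence intensity change per second fitted from 20 to 320 s.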 The following applies: Recombinant KvBeta, NADPH fluorescence decrease slope, 10 min; at 10 µM; stronger effect = lower value.
In experiment [6] the target is Alpha-2C adrenergic receptor (Homo sapiens) (UniProt P18825). In words: compounds altering alpha2C-coupled GIRK flux – cell-based, HEK293 alpha2C/GIRK1/2, thallium flux, primary screen (AID 624;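 active = fluorescence slope after compound addition differing from the mean of all screened samples at 99.7% confidence, in either direction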;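 note: slope of fluorescence ratio to pre-addition baseline per second over 15 to 24 s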). To be noted: thallium flux BTC fluorescence, at 10 µM, actives lie on both sides.
The nature of experiment [7]: blockers of RIG-like receptor reporter activation – cell-based, Sendai virus stimulus, luciferase, 10K MLSCN set, TLR/RLR signaling modifier project, primary screen (AID 602276;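 active = inhibition at or above 50% at 10 µM; inactive = inhibition below 50%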;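 note: firefly luciferase from ISG56 promoter only with Renilla not read in this screen; 0% = Sendai virus plus DMSO and 100% = medium plus DMSO without virus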). To be noted: HEK293 RL24 IRF3 luciferase reporter, at 10 µM, stronger effect = higher value. (In general: Reporter assays use an easily measured gene product as a stand-in for the process of interest.)
Experiment [8] in a line: TLR3 IRF3 reporter activation blockers – cell-based, poly I:C stimulus, luciferase, 10K MLSCN set, primary screen (AID 602277;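 active = inhibition of the reporter signal at or above 50%; inactive = inhibition below 50%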). The following applies: HEK293-TLR3 RL24 IRF3 luciferase reporter, at 10 µM, stronger effect = higher value.

Activity calls are given as the source filed them.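 Rule for the calls, unless noted: active = NADPH fluorescence slope more negative than the mean of all samples by about 3 SD, 99.7% confidence; inactive = the rest.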

Voltage-gated potassium channel subunit beta-2 (Rattus norvegicus), sequence (P62483 whole entry, looked up): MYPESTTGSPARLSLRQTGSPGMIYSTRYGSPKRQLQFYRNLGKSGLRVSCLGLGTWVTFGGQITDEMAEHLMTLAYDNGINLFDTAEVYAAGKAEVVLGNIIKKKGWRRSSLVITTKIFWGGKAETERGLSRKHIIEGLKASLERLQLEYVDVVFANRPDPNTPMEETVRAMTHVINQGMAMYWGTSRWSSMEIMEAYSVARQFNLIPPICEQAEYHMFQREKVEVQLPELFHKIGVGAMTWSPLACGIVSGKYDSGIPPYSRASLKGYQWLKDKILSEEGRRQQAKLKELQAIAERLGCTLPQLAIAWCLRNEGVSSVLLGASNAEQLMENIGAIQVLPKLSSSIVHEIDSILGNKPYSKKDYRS
Alpha-2C adrenergic receptor (Homo sapiens), sequence (P18825 whole entry, looked up): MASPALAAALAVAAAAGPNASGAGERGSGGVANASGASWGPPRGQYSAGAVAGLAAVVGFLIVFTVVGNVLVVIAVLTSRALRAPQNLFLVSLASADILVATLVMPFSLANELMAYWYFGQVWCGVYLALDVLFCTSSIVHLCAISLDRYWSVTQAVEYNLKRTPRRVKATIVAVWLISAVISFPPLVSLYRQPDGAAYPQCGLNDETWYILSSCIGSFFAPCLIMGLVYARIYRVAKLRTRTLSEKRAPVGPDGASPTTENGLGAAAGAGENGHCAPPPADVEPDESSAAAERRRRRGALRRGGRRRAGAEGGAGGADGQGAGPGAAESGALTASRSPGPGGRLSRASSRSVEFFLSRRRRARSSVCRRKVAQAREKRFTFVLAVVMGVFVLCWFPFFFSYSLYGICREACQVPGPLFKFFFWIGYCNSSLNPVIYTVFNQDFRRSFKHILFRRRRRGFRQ

Consider `c1ccc(-c2ccc(-c3ccccn3)nn2)nc1`, for which, in experiment [1], the cell count amounted to 231. The inhibition in experiment [1] is 11.2% (inactive); in experiment [3], -48.9% (inactive); in experiment [7] it was 7.62% (inactive); in experiment [8], 70.6% (active). In experiment [2], the inhibition of aggregation was -2.4% (inactive). Also, the results for the nuclei count in experiment [2] and in experiment [3] were 67.7% and 121%, respectively. In addition, in experiment [4], the fluorescence slope is -0.419 (inactive). Moreover, in experiment [5], the NADPH fluorescence slope was -1.3e-05 (inactive). Besides, the slope in experiment [6] is 0.00636 (inactive).
`CCOc1ccc(Nc2nc(Cc3nnc(SCC(N)=O)o3)cs2)cc1`: the cell count in experiment [1] was found to be 453. Besides, the inhibition in experiment [1] is 6.7% (inactive); in experiment [7], 9.26% (inactive); in experiment [8] it was 14% (inactive). Besides, the inhibition of aggregation in experiment [2] was -0.8% (inactive). Besides, the nuclei count in experiment [2] was 104%; in experiment [3] it was 154%. The fluorescence slope in experiment [4] is -0.608 (inactive). The NADPH fluorescence slope in experiment [5] is -2.2e-05 (inactive). Further, the slope in experiment [6] was 0.00638 (inactive).
As for `O=C(Oc1cc2oc(=O)c3c(c2cc1Cl)CCCC3)c1ccco1`, the cell count in experiment [1] was determined as 532. The inhibition in experiment [1] was -14.1% (inactive); in experiment [3], -50.1% (inactive); in experiment [7], 4.58% (inactive); in experiment [8], 7.41% (inactive). In experiment [2], the inhibition of aggregation is -4.9% (inactive). Further, the nuclei count was 101% in experiment [2] and 148% in experiment [3]. The fluorescence slope in experiment [4] is -0.14 (inactive). For the same compound, the NADPH fluorescence slope in experiment [5] is -2.3e-05 (inactive). The slope in experiment [6] is 0.00588 (inactive).
As to `C=CCNS(=O)(=O)c1ccc2nsnc2c1`, the cell count in experiment [1] amounted to 383. For the same compound, the inhibition is 2.2% (inactive) in experiment [1], -33.6% (inactive) in experiment [3], -4.18% (inactive) in experiment [7] and -2.28% (inactive) in experiment [8]. Besides, the inhibition of aggregation in experiment [2] is 6.3% (inactive). The results for the nuclei count in experiment [2] and in experiment [3] were 89.1% and 121%, respectively. For the same compound, in experiment [4], the fluorescence slope was -0.508 (inactive). For the same compound, the NADPH fluorescence slope in experiment [5] is -3.2e-05 (inactive). For the same compound, the slope in experiment [6] was 0.0046 (inactive).
Regarding `Cn1c(=O)c2c(nc(NCCNC(=O)c3ccco3)n2Cc2ccccc2Cl)n(C)c1=O`, the cell count in experiment [1] was determined as 424. Moreover, the inhibition in experiment [1] is 7.1% (inactive); in experiment [7], -7.85% (inactive); in experiment [8], 2.32% (inactive). Besides, the inhibition of aggregation in experiment [2] was 1.7% (inactive). Moreover, the values for the nuclei count in experiment [2] and in experiment [3] were 98.3% and 136%, respectively. Besides, the fluorescence slope in experiment [4] is -0.354 (inactive). In addition, in experiment [5], the NADPH fluorescence slope is -2.6e-05 (inactive). Also, the slope in experiment [6] is 0.00598 (inactive).
In the case of `COC(=O)c1ccc(-c2ccco2)n1Cc1nc(-c2ccc(OC)c(OC)c2)oc1C`, the cell count in experiment [1] was 470. The inhibition is -0.5% (inactive) in experiment [1], -28% (inactive) in experiment [3], 12.2% (inactive) in experiment [7] and -0.464% (inactive) in experiment [8]. Also, the inhibition of aggregation in experiment [2] is 19% (inactive). Moreover, the nuclei count in experiment [2] was found to be 113%; in experiment [3], 93.4%. The fluorescence slope in experiment [4] is -0.308 (inactive). Moreover, the NADPH fluorescence slope in experiment [5] is -4.8e-05 (inactive). The slope in experiment [6] is 0.00465 (inactive).
For the compound `CCOC(=O)Cc1c(C)c2c(O)cc(O)cc2oc1=O`, in experiment [1], the cell count is 450. In addition, the values for the inhibition in experiment [1], in experiment [7] and in experiment [8] were 9% (inactive), 15.2% (inactive) and 9.57% (inactive), respectively. Moreover, the inhibition of aggregation in experiment [2] was -19.7% (inactive). Also, the nuclei count was found to be 111% in experiment [2] and 150% in experiment [3]. For the same compound, in experiment [4], the fluorescence slope was -0.0503 (inactive). Further, the NADPH fluorescence slope in experiment [5] was 6.3e-06 (inactive). For the same compound, the slope in experiment [6] was 0.00591 (inactive).
For `O=C(/C=N/O)NCc1ccncc1`, in experiment [1], the cell count came out at 420. Besides, the inhibition in experiment [1] was 1.2% (inactive); in experiment [3] it was 28.2% (inactive); in experiment [7] it was 8.28% (inactive); in experiment [8] it was 11.3% (inactive). In experiment [2], the inhibition of aggregation was 0.7% (inactive). Further, the nuclei count in experiment [2] worked out at 98.3%; in experiment [3], 88%. Moreover, in experiment [4], the fluorescence slope was -0.606 (inactive). Also, in experiment [5], the NADPH fluorescence slope is -2.2e-05 (inactive). Besides, in experiment [6], the slope was 0.00648 (inactive).
With `CCOCCCNC(=O)C(NC(=O)c1ccccn1)c1ccc(C)cc1` (configuration not stated), the cell count in experiment [1] turned out to be 314. Moreover, the inhibition is -13.4% (inactive) in experiment [1], -18.5% (inactive) in experiment [3], 15.1% (inactive) in experiment [7] and 18.1% (inactive) in experiment [8]. Besides, the inhibition of aggregation in experiment [2] was 2.7% (inactive). The nuclei count was 116% in experiment [2] and 111% in experiment [3]. Also, in experiment [4], the fluorescence slope is -0.592 (inactive). For the same compound, in experiment [5], the NADPH fluorescence slope was -4e-05 (inactive). The slope in experiment [6] is 0.00635 (inactive).
As for `COc1ccc(-c2nnc(SCC(=O)NC(=O)NCc3ccco3)o2)cc1`, the cell count in experiment [1] is 417. Moreover, the values for the inhibition in experiment [1], in experiment [7] and in experiment [8] were 5.6% (inactive), 18.6% (inactive) and 24.4% (inactive), respectively. Besides, the inhibition of aggregation in experiment [2] is -7.4% (inactive). Further, the values for the nuclei count in experiment [2] and in experiment [3] were 102% and 157%, respectively. In addition, the fluorescence slope in experiment [4] is -0.455 (inactive). In experiment [5], the NADPH fluorescence slope was 9.2e-05 (inactive). Moreover, the slope in experiment [6] is 0.00577 (inactive).
`CCN(CC)S(=O)(=O)c1ccc(NC2CCCc3ccccc32)nc1` (configuration not stated): in experiment [1], the cell count stood at 451. Further, the inhibition was 7.1% (inactive) in experiment [1], 11.9% (inactive) in experiment [7] and 17.1% (inactive) in experiment [8]. Besides, in experiment [2], the inhibition of aggregation is 15.4% (inactive). Also, the nuclei count in experiment [2] was found to be 103%; in experiment [3] it was 163%. Besides, in experiment [4], the fluorescence slope is -0.594 (inactive). For the same compound, the NADPH fluorescence slope in experiment [5] was -3e-05 (inactive). Also, the slope in experiment [6] was 0.00558 (inactive).
On to `O=S1(=O)C=C(Oc2ccc(F)cc2)c2ccccc21`, for which the cell count in experiment [1] came out at 377. Besides, the inhibition in experiment [1] is -2.7% (inactive); in experiment [3], -0.9% (inactive); in experiment [7] it was 5.55% (inactive); in experiment [8], 7.32% (inactive). Further, in experiment [2], the inhibition of aggregation is -8.6% (inactive). For the same compound, the nuclei count came out at 108% in experiment [2] and 111% in experiment [3]. The fluorescence slope in experiment [4] was -0.321 (inactive). Also, the NADPH fluorescence slope in experiment [5] was -7.4e-05 (inactive). Also, the slope in experiment [6] is 0.00496 (inactive).

For orientation: inhibition means the relative decrease from the control value, in per cent.
